Source: PubChem BioAssay
Values without a mark were called inactive. Calls of active or inactive are those of the source.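 How the source made its calls: active means inhibition of the reporter signal at or above 50%; inactive means inhibition below 50%.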

assay: inhibitors of poly I:C-induced TLR3 signaling, primary screen, cell-based, poly I:C stimulus, luciferase, 10K MLSCN set (AID 602277); conditions: HEK293-TLR3 RL24 IRF3 luciferase reporter, at 10 µM, stronger effect = higher value

SMILES	inhibition
Cc1ccc(C(=O)NC(Cc2c[nH]c3ccccc23)C(=O)O)o1 (stereo not given)	22.8%
N/C(=N/O)c1nc(N2CCCC2)nc(N(c2ccccc2)c2ccccc2)n1	40.9%
COC(=O)c1nnn(-c2ccccc2)c1N	11.8%
CCOC(=O)c1cc2c(=O)n3cccc(C)c3nc2n(CC2CCCO2)c1=NC(C)=O (stereo not given)	8.19%
CCOC(=O)Nc1cc(OC)c(OC)cc1Cc1nccc2cc(OC)c(OC)cc12	5.89%
CCN(CC)S(=O)(=O)c1ccc(Br)c(OC)c1	34.5%
CCOc1ccc2nc(SCc3ccc(C(=O)OC)o3)[nH]c2c1	-5.74%
Nc1nc2n(n1)C(c1cccc(Br)c1)CC(c1ccc(F)cc1)N2 (stereo not given)	15.8%
CCc1[nH]nc2c1C1(CCN(C(=O)OCc3ccccc3)CC1)C(C#N)=C(N)O2	13.6%
Cc1cc(=O)n2nc(-c3ccccc3)sc2n1	-64.6%
CC(=O)OCCNc1cc(N2CCN(C)CC2)c2noc3c2c1C(=O)c1ccccc1-3	21.4%
N#Cc1c(NCc2ccccc2)ccnc1NCc1cccnc1	-44.8%
CCCCc1c(O)nc(N2CCN(Cc3ccccc3)CC2)[nH]c1=O	13.6%
N#CC1=C(N)N(c2ccc(Oc3ccccc3)cc2)C(=O)C1	-5.96%
CCc1ccccc1NC(=O)CCc1nc(-c2ccc(C)cc2)no1	47.2%
c1ccc(OCCCn2nnc(-c3cccnc3)n2)cc1	-2.63%
COc1ccc(Cl)cc1N1CC(c2nc3ccccc3[nH]2)CC1=O (stereo not given)	16.9%
CC1(C)NC(=O)N(CC(O)COc2cccc(F)c2)C1=O (stereo not given)	19.5%
Cc1c(C(=O)OCc2ccccc2)[nH]c2c1C(=O)CC(c1ccco1)C2 (stereo not given)	80.4% (active)
CCOC(=O)c1sc(NC(=O)CSc2nnc(-c3ccc(OC)cc3)n2CCOC)nc1C	24.5%

SMILES	inhibition
COc1ccc(Cn2nnnc2C(c2cccnc2)N2CCN(c3ccc(O)cc3)CC2)cc1 (stereo not given)	21.3%
CCOC(=O)Cn1c(CN(C)Cc2ccccc2)nc2c1c(=O)n(C)c(=O)n2C	10.8%
CNC(=O)CSc1nnc(-c2ccc(S(=O)(=O)N3CCCC3)cc2)n1-c1cccc(C)c1C	33.2%
O=C(COC(=O)CSc1nnc(-c2ccc(Cl)cc2)o1)NCc1ccc2c(c1)OCO2	17.2%
CC(C)(C)n1ncc2c(=O)n(CC(=O)NCc3ccc(F)cc3)cnc21	-46.6%
CC1CCN(S(=O)(=O)c2cccc(C(=O)Nc3ccccn3)c2)CC1	23.9%
CCOC(=O)c1cc2c(=O)n3ccccc3nc2n(CC2CCCO2)c1=NC(C)=O (stereo not given)	10.8%
CCOC(=O)c1[nH]c(C)c(C(=O)N2CCN(C(=O)c3ccco3)CC2)c1C	18.7%
CCN(CC)S(=O)(=O)c1ccc(NC(=O)Cn2cnc3ccccc3c2=O)cc1	16%
CCOC(=O)c1c(C)[nH]c(C(=O)COC(=O)c2ccc(F)c(S(=O)(=O)N3CCOCC3)c2)c1C	13.3%
O=C(CN1CCN(c2ncccn2)CC1)Nc1ccccc1-n1cccc1	8.32%
CCOC(=O)Cn1c(=O)c(-c2ccccc2N)nc2ccccc21	33.1%
CCCOc1ccc(NC2=CC(=O)CC(C)(C)C2)cc1	-12.8%
CCOC(=O)C1(CC)NC(c2cccc(F)c2)C2C(=O)N(CC)C(=O)C21 (stereo not given)	16.3%
CCC(C)NC(=O)CC1Oc2ccc(C)cc2NC1=O (stereo not given)	22.9%
O=C(NCC(=O)N(c1cnc2ccccc2c1)C(C(=O)NC1CCCC1)c1ccncc1)c1ccco1 (stereo not given)	17.8%
O=C(Nc1cccc2ccccc12)N1CCN(c2ccccc2)CC1	15.2%
CC(C)(C)Nc1nc(NC(C)(C)C)nc(-n2ccnc2)n1	29%
Nc1nnnn1NCc1cccc(OCc2ccccc2)c1	-6.8%
O=C(COC(=O)C1CC(=O)N(c2ccccc2)C1)c1ccccc1 (stereo not given)	-4.16%
